An excerpt weighted towards active compounds, which were near 22% of everything screened.
Pf growth 48h: Primary qHTS for delayed death inhibitors of the malarial parasite plastid, 48 hour incubation; P. falciparum luciferase growth in erythrocytes, 48 h; Potency, µM (titrated, usually from 28.7 µM), without a hit: at the highest dose activity change, negative = inhibition, hits mostly inhibitors; actives 5.9% (n = 310,000); AID 504832, 2011; further: potency means the concentration at half of the fitted maximal effect; on the % scale 0 is the no-effect control and ±100 the full control effect
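Luciferase-expressing P. falciparum in infected erythrocytes (2% hematocrit, 0.1% parasitemia final) in RPMI 1640/0.5% Albumax were exposed to compound for 48 hours at 37 C, 5% CO2; growth read as luminescence.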
Shiga inhibitor: A qHTS for Small Molecule Inhibitors of Shiga Toxin; Vero cells, Shiga toxin protein synthesis inhibition reporter; inhibition, % at 38.7 µM; actives 9.2% (n = 290,000); AID 2315, 2010; in the data active means inhibition mostly above about 28%, no sharp cut-off; inactive means mostly below about 43%; further: 0% is about no effect
LmPK inhibitor: qHTS Assay for Inhibitors of Leishmania Mexicana Pyruvate Kinase (LmPK) | Q27686 | purified LmPK, Kinase-Glo ATP luminescence, 1 h | Potency, µM (doses to about 57.5 µM), for inactives: top-dose activity change, negative = inhibition, hits mostly inhibitors | actives 0.37% (n = 290,000); further: potency means the concentration at half of the fitted maximal effect; on the % scale 0 is the no-effect control and ±100 the full control effect
Target sequence (Q27686 whole entry, looked up): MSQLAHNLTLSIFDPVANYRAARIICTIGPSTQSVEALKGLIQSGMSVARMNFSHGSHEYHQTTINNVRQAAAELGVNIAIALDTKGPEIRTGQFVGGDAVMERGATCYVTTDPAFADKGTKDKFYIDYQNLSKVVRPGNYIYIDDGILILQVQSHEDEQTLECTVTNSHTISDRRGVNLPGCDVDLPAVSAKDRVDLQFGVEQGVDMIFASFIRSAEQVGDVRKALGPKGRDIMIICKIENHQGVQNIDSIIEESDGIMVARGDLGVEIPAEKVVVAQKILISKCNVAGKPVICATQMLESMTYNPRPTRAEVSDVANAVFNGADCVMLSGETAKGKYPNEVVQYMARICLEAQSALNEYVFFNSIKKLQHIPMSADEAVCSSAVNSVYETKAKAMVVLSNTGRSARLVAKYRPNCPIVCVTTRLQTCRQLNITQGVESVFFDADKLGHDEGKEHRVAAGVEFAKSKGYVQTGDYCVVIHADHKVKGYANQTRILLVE
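Screened at intermediate enzyme activity to detect both inhibitors and activators: LmPK at 0.1 nM, with a 0.5 nM enzyme column as activation reference. PEP 0.5 mM, ADP 0.1 mM; ATP detected by luminescence after 1 h.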
Pf growth 96h: Primary qHTS for delayed death inhibitors of the malarial parasite plastid, 96 hour incubation | P. falciparum luciferase reporter growth, 96 h | Potency, µM (doses to about 28.7 µM), for inactives: at the highest dose activity change, negative = inhibition, most hits filed as inhibitors | actives 6.9% (n = 320,000); further: potency means the concentration at half of the fitted maximal effect; on the % scale 0 is the no-effect control and ±100 the full control effect
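Parasite growth measured via integrated firefly luciferase reporter in P. falciparum. Infected erythrocytes at 2% hematocrit, 0.05% parasitemia final were treated 96 hours at 37 C under 5% CO2, and luminescence was read.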
CHX counter: Cycloheximide Counterscreen for Small Molecule Inhibitors of Shiga Toxin | cell reporter, cycloheximide protein synthesis inhibition counterscreen | max response, % | actives 12% (n = 300,000); in the data active means max response mostly above about 13%, no sharp cut-off; inactive means mostly below about 14%; further: read at 38.3 µM for the half of the compounds with a filed dose; 0% is about no effect
Numbers without * were called inactive; i = inactive; ? = inconclusive; . = no result given; [ ] = dose if it differs, or a comment. Unless noted, the call rests on the fitted dose curve; in most records, active means well fitted inhibition curve with a large enough effect; inconclusive means small, poorly fitted or top-dose-only effect, or another doubt; inactive means no such curve, though single readings can be large or run the other way.

SMILES	Pf growth 48h	Shiga inhibitor	LmPK inhibitor	Pf growth 96h	CHX counter
Cc1cc(C)c(C(=O)CSc2nnc(N)s2)c(C)c1	6%	28	-6%	2%	3
Cc1oc2cc3oc(=O)cc(C)c3cc2c1C	51%	24	0%	34%	22*
CCOC(=O)C1CCN(c2c(NCc3ccc(C(=O)NCCOC)cc3)c(=O)c2=O)CC1	-12%	-4	1%	70%	-3
O=[N+]([O-])c1cc([N+](=O)[O-])c(Oc2cc(Cl)ccc2Cl)cc1NC1CCCCCCC1	?	-3	-4%	?	-4
COc1ccc(C2C3=C(CC(C)(C)CC3=O)Oc3ncn(CCCn4ccnc4)c(=N)c32)cc1 (stereo not drawn)	9.3µM*	-10	0%	5.2µM*	2
Cc1cccc(NC(=O)CN2NS(=O)(=O)c3ccccc3C2=O)c1	6%	32	7%	.	12
COc1ccccc1-c1cc(C(=O)NCc2ccccc2)no1	5%	19	-1%	75%	10
C=CCn1cnc2c(nnn2-c2ccc(C)c(C)c2)c1=O	126%	88*	1%[11.5 µM]	68%	40*
CCOc1ccc(CCNC(=O)CN2C(=O)NC3(CCCC3)C2=O)cc1OCC	9%	21	-5%	17%	-5
O=C(Nc1ccc2c(c1)OCCO2)c1ccc(CN2CCOCC2)cc1	86%	73*	-5%	?	50*
COC(=O)c1ccc(C(=O)N(CCN(C)C)c2nc3c(Cl)cccc3s2)cc1	-6%	-11	4%[11.5 µM]	45%	-6
O=C(NNC(=O)c1sc2cccc(Cl)c2c1Cl)NC1CCCCC1	-9%	-7	2%	-7%	-4
CS(=O)(=O)N(CC(=O)Nc1ccc2c(c1)OCCO2)c1ccc2c(c1)OCO2	21%	15	1%	.	10*
Cc1nc2c(-c3ccc(Cl)cc3)cnn2c(N)c1-c1ccc(F)cc1	6%	138*	2%	232%	64*
COc1ccc(-c2cnnc(N/N=C/c3ccc(OC)c(OC)c3)n2)cc1	5%	0	3%	6%	4
Cc1cc(C(=O)CC#N)c(C)n1-c1ccc(OC(F)F)cc1	?	10	8%	13µM*	2
CC(C)(C)c1ccc(C(=O)c2c[nH]c(C(=O)NCCc3ccccn3)c2)cc1	10µM*	20	-3%	?	16
Cc1ccc(-c2ccc([C@H]3[C@@H]4C=CCC[C@@]4(C)C(=O)N3Cc3ccccc3)c(F)c2)cc1	?	-4	2%	13µM*	1
O=C(CCl)N(c1ccccc1)c1c[nH]c2ccccc12	1.7µM*	16	4%	1.2µM*	3
C/C(CC(=O)Nc1ccccn1)=N\NC(=O)c1ccccc1	24%	21	-4%	42%	30*
COc1ccc(C2=NN(C(=O)CSc3nc4ncc(Cl)cc4[nH]3)C(c3ccco3)C2)cc1 (stereo not drawn)	?	-9	2%	?	21*
Fc1ccc(-c2cnn3c(-c4cccs4)ccnc23)cc1	404%	53	-2%	490%	15
Cc1ccc(-n2nc3c(c2NC(=O)c2ccc4c(c2)OCO4)CS(=O)(=O)C3)cc1C	-23%	-31	-11%	?	-3
Cc1ccccc1-n1c(O)c(/C=N/Nc2nc3c(c(=O)n(C)c(=O)n3C)n2C)c(=O)[nH]c1=S	9%	-3	-3%	-5%	-2
CCOC(=O)N1CCN(Cc2nc3cc(NC(=O)C(C)C)ccc3n2CC)CC1	-19%	-4	-7%	14%	-3
CCC(C)(C)c1ccc(OC(=O)c2cccnc2Cl)cc1	?	124*	-1%	27%	38*
Cc1[nH]n(-c2ccccc2)c(=O)c1/C=N/Nc1nncc(-c2ccccc2)n1	0.41µM*	2	-18%	0.59µM*	-1
C=CCN1C(=O)C(CC(=O)NCC)SC1=Nc1ccccc1CC (stereo not drawn)	4%	-17	1%	-20%	-2
Cc1cccc(-c2nsc(SCC(=O)Nc3ccc4c(c3)OCO4)n2)c1	?	36*	2%	-65%	27*
Cc1ccc(Cn2ccc(NC(=O)CCSc3nc(-c4ccco4)cc(C(F)(F)F)n3)n2)cc1	10µM*	10	7%	.	5

Compound activity: PubChem, National Center for Advancing Translational Sciences (NCATS)
